Of roughly 7,900 targets only a part is listed; those with a hit were picked by preference. About 0.6% of all pairs of compound and target were hits. Values without a mark were called inactive.
compound: C[C@H](Nc1ncnc2nc[nH]c12)c1cc2cccc(Cl)c2c(=O)n1-c1ccccc1 [duvelisib]; test: log2 fold change, soluble protein after heating vs DMSO (PISA); higher = thermal stabilisation; K562 cells, 10 uM, 30 min; active = over 0.2 and 3.5 SD of the protein, either way, in both replicates (recomputed)
Outline: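 Soluble protein was defined as the supernatant after 21,000xg for 90 min. It came from K562 cells at 2×10^6 cells/mL given 10 μM compound for 30 min, heated in aliquots for 3 min across 48°C-58°C, pooled, and extracted in PBS with 0.5% NP-40 at 4°C, and was quantified by TMTpro 16plex LC-MS/MS with equalised channel sums. Thermal stability against control samples, from duplicates, is reported as log2 fold change.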

UniProt P11310, sequence (P11310 whole entry, looked up): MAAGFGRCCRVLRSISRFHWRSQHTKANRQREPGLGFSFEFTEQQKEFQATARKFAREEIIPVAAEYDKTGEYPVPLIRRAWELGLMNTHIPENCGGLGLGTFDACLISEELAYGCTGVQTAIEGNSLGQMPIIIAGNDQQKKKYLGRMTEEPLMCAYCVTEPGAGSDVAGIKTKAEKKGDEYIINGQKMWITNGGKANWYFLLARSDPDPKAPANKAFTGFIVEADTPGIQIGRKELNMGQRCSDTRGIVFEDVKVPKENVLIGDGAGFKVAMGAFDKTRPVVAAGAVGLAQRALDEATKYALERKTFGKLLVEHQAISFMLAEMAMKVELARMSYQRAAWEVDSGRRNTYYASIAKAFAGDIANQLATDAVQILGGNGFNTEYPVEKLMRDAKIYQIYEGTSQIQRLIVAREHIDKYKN
UniProt P33121, sequence (P33121 whole entry, looked up): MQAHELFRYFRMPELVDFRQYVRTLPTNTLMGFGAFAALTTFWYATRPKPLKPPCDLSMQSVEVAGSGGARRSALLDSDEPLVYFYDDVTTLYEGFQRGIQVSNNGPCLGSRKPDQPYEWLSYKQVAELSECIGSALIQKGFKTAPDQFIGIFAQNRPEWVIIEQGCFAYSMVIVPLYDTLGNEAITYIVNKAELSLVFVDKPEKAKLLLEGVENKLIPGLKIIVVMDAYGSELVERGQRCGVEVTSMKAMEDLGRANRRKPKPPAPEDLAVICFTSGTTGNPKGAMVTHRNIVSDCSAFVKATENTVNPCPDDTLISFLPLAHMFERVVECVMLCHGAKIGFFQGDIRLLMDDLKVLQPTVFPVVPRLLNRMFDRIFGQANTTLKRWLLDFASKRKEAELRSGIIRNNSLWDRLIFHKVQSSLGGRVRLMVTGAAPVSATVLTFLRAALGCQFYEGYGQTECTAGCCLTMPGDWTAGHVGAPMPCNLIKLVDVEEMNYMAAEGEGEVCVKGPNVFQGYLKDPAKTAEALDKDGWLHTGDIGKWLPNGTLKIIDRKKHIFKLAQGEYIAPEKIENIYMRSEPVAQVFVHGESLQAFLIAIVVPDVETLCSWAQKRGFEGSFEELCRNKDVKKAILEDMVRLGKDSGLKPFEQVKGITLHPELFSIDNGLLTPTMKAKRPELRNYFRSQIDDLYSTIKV
UniProt P52895, sequence (P52895 whole entry, looked up): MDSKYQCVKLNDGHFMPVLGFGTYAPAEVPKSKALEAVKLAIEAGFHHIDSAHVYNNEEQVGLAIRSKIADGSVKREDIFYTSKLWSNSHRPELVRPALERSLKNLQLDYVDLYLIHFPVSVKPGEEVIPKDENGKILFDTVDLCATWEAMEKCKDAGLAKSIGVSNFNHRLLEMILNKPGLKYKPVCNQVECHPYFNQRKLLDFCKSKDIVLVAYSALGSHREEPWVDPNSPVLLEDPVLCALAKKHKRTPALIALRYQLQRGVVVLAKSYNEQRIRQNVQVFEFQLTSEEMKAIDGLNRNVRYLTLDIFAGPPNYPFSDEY
UniProt P30043, sequence (P30043 whole entry, looked up): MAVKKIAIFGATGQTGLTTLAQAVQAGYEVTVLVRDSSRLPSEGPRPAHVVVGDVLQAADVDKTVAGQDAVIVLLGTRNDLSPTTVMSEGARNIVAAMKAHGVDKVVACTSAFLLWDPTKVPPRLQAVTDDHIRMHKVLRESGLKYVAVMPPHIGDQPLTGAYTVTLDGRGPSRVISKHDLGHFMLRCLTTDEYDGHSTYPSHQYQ
UniProt Q9H8Y5, sequence (Q9H8Y5 whole entry, looked up): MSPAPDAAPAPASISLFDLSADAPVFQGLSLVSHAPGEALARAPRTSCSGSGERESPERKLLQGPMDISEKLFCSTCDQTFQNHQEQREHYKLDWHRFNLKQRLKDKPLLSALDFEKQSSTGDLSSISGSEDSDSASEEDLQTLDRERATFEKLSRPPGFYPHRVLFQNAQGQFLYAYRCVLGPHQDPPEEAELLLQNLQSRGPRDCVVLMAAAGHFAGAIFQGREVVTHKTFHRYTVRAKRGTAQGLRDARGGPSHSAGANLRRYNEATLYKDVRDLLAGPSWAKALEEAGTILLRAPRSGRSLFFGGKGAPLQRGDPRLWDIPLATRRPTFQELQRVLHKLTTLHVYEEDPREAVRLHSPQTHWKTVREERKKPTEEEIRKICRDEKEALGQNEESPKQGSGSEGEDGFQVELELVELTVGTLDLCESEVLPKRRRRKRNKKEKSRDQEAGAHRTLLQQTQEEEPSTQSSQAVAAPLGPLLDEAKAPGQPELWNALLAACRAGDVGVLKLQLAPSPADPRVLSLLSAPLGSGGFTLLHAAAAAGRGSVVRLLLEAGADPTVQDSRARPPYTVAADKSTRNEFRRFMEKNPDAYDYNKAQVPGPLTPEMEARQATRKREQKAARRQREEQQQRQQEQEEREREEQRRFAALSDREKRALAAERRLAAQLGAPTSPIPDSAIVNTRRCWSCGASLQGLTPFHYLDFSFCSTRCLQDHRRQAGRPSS
UniProt P55263, sequence (P55263 whole entry, looked up): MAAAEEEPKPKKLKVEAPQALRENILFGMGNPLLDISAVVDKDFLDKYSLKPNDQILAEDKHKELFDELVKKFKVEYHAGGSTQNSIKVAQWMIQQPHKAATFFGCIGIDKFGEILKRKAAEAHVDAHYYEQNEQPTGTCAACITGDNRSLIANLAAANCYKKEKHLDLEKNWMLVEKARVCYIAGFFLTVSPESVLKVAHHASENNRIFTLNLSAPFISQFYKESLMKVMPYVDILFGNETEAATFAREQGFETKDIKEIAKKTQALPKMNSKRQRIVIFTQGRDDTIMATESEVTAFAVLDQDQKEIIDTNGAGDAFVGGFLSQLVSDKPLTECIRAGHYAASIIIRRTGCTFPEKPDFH
UniProt P18085, sequence (P18085 whole entry, looked up): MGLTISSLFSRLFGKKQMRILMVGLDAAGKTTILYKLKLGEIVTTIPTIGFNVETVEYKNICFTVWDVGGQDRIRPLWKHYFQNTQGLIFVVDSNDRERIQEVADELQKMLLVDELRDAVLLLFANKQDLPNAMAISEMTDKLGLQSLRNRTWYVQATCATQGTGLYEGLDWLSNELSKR
UniProt Q9UBL3, sequence (Q9UBL3 whole entry, looked up): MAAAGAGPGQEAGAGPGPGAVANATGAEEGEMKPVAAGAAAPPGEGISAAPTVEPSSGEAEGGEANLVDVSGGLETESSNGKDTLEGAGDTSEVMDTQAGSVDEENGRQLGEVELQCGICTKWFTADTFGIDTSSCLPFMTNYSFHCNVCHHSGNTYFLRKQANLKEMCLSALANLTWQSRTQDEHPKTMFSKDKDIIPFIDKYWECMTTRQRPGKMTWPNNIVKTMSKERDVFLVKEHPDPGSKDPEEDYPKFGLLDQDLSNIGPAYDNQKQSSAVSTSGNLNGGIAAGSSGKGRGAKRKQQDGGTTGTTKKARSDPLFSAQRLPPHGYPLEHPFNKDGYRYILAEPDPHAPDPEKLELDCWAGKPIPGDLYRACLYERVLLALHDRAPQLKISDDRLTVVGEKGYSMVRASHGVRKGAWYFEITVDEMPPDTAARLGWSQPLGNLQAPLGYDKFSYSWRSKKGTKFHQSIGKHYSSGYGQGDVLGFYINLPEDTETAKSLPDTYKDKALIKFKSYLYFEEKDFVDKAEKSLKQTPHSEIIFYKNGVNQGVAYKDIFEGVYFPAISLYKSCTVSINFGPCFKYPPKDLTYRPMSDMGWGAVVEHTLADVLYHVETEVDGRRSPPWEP
UniProt Q8WUW1, sequence (Q8WUW1 whole entry, looked up): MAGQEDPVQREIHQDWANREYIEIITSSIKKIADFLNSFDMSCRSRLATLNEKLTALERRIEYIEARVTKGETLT

ACSL5 isoform 3 (UniProt Q9ULC5) and ADK (UniProt P55263) are within 0.2 log units of each other in log2 fold change: -0.024 for the first, 0.114 for the second.

ATP1B3 (UniProt P54709) and BCCIP isoform 2 (UniProt Q9P287) are within 0.2 log units of each other in log2 fold change: 0.028 for the first, 0.067 for the second.

ANKZF1 (UniProt Q9H8Y5) and BRD8 isoform 2 (UniProt Q9H0E9) are within 0.2 log units of each other in log2 fold change: -0.15 for the first, 0.037 for the second.

First: ALDH18A1 (UniProt P54886)
UniProt P54886, sequence (P54886 whole entry, looked up, canonical isoform): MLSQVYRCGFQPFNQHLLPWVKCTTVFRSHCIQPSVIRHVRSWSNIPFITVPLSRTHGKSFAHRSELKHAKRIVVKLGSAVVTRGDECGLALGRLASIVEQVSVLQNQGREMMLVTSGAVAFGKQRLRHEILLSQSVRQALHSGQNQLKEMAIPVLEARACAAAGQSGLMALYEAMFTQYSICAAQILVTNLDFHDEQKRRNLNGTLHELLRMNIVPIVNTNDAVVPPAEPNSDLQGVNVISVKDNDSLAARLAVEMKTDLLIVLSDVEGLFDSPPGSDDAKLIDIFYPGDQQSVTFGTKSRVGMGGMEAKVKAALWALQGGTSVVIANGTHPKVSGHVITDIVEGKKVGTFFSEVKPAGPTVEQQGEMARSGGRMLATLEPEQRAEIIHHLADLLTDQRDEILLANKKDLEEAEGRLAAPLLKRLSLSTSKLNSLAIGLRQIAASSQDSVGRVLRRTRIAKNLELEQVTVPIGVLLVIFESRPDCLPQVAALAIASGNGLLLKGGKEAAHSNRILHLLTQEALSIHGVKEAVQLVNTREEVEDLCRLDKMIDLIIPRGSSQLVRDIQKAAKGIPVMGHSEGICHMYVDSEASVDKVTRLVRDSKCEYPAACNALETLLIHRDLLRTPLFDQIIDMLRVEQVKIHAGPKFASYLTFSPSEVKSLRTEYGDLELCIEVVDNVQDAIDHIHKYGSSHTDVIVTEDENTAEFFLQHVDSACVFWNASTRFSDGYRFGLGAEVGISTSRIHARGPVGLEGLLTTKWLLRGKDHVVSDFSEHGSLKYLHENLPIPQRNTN
Second: AARSD1 isoform 3 (UniProt Q9BTE6)
UniProt Q9BTE6, sequence (Q9BTE6 whole entry, looked up): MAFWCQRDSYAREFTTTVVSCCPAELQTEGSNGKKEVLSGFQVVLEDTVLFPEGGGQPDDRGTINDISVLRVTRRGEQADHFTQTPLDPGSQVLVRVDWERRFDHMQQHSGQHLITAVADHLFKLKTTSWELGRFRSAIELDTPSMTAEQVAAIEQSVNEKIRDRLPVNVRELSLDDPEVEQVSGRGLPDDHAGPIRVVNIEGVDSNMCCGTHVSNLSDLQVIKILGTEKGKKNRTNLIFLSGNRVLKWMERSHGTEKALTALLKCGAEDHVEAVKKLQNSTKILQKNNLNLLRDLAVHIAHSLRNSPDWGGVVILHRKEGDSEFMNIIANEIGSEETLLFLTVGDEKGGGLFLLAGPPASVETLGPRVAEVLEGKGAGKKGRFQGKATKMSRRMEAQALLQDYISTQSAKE
The log2 fold change of the first is lower: -0.255 for the first, -0.04 for the second.

BRK1 isoform 2 (UniProt Q8WUW1) and BST2 (UniProt Q10589) are within 0.2 log units of each other in log2 fold change: 0.086 for the first, -0.004 for the second.

ATP6V1H (UniProt Q9UI12) and ACACB (UniProt O00763) are within 0.2 log units of each other in log2 fold change: 0.018 for the first, -0.113 for the second.

AHSA1 (UniProt O95433) and ARL6IP4 (UniProt Q66PJ3) are within 0.2 log units of each other in log2 fold change: 0.027 for the first, 0.039 for the second.

ABITRAM (UniProt Q9NX38) and ABCC5 (UniProt O15440) are within 0.2 log units of each other in log2 fold change: 0.029 for the first, 0.037 for the second.

BCAP29 isoform 2 (UniProt Q9UHQ4) and ASH2L (UniProt Q9UBL3) are within 0.2 log units of each other in log2 fold change: -0.006 for the first, 0.028 for the second.

ALG5 (UniProt Q9Y673) and BCL9L (UniProt Q86UU0) are within 0.2 log units of each other in log2 fold change: 0.11 for the first, -0.011 for the second.

APPL1 (UniProt Q9UKG1) and AFDN isoform 5 (UniProt P55196) are within 0.2 log units of each other in log2 fold change: 0.077 for the first, -0.016 for the second.

ALDH9A1 isoform 3 (UniProt P49189) and ACSL1 (UniProt P33121) are within 0.2 log units of each other in log2 fold change: 0.015 for the first, 0.056 for the second.

ACADM isoform 2 (UniProt P11310) and AKR1C2 (UniProt P52895) are within 0.2 log units of each other in log2 fold change: 0.018 for the first, -0.076 for the second.

ALG3 (UniProt Q92685) and AKR1C3 (UniProt P42330) are within 0.2 log units of each other in log2 fold change: 0.057 for the first, 0.23 for the second.

ARL6IP6 (UniProt Q8N6S5) and AK6 (UniProt Q9Y3D8) are within 0.2 log units of each other in log2 fold change: -0.005 for the first, 0.075 for the second.

APOB (UniProt P04114) and BLVRB (UniProt P30043) are within 0.2 log units of each other in log2 fold change: 0.003 for the first, 0.016 for the second.

First: ATP6AP1 (UniProt Q15904)
Second: ATP1A4 (UniProt Q13733)
The log2 fold change of the first is lower: -0.056 for the first, 0.174 for the second.

ARF4 (UniProt P18085) and BZW1 isoform 3 (UniProt Q7L1Q6) are within 0.2 log units of each other in log2 fold change: 0.081 for the first, -0.03 for the second.

Source: the supplement of paper PMC10849652
